Most compounds without a hit are left out; they make up all but 9.4% or so of the library.
FLuc modulator – counter-screen for miR-21 project: firefly luciferase inhibitors or activators | AID 588342 | purified FLuc, Km substrates, luminescence inhibition | actives 6.9% (n = 360,000) | Potency, µM (top dose mostly 57.5 µM), inactives show at the highest dose activity change, negative = inhibition, usual class: inhibitors;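 further: plate controls were vehicle for no effect and reference inhibitor for full effect; nearly all actives have a fitted effect of over 55% in size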
Target sequence (P08659 whole entry, looked up): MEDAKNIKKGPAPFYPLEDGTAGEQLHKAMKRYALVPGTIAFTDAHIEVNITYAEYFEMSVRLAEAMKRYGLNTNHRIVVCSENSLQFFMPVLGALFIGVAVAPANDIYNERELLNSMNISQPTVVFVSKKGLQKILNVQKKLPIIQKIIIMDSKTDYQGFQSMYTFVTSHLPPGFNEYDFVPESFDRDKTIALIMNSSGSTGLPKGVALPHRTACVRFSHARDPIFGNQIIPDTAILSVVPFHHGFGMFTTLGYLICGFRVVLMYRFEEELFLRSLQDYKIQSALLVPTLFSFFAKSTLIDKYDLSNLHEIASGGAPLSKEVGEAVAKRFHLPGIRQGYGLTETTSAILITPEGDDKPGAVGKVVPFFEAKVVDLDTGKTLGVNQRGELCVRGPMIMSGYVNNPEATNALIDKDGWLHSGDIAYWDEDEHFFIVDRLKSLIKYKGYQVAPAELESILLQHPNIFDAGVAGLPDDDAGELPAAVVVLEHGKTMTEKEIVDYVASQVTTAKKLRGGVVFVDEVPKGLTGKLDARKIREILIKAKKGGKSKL
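Purified P. pyralis luciferase (10nM final) with 10uM D-luciferin and 10uM ATP (Km levels) in 50mM Tris acetate pH 7.5, 10mM Mg acetate, 0.01% Tween-20, 0.05% BSA; qHTS 6-point titration, ~60 µM downward; luminescence read.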
NPC1 promoter act – activators of NPC1 promoter; Huh7 NPC1 promoter luciferase reporter, 24 h; actives 2.4% (n = 320,000); Potency, µM (doses to about 9.22 µM), for inactives: at the highest dose activation, most hits filed as activators; further: % of control where 0% means no effect; nearly all actives have a fitted effect of over 60% in size
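Luciferase expression driven by the NPC1 promoter was measured in stably transfected Huh7 cells after a 24 h compound incubation, using a luciferase reagent and a luminescence read.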
Rab9 promoter act – activates the Rab9 promoter; Huh7 Rab9 promoter-luciferase reporter, luminescence, 24 h; AID 485297; actives 2.8% (n = 320,000); Potency, µM (top dose mostly 9.22 µM), without a hit: top-dose activation, negative = inhibition, usual class: activators; further: % of control where 0% means no effect; nearly all actives have a fitted effect of over 60% in size
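Rab9 promoter-driven luciferase in stably transfected Huh7 cells; 1500 cells/well rested 2 h, exposed to compound in DMSO for 24 h at 37 °C, 5% CO2. Luminescence read 10 min after adding luciferase reagent at ambient temperature.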
ELG1 genotoxic – inducers of genotoxicity in HEK293T ELG1-luciferase cells | HEK293T ELG1-luciferase reporter, luminescence, 16 h | Potency, µM (doses to about 46 µM), for inactives: top-dose activity change, positive = activation, usual class: activators | actives 1.3% (n = 330,000); further: % of control where 0% means no effect; nearly all actives have a fitted effect of over 60% in size
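HEK293T cells expressing luciferase-tagged ELG1 were treated with compound or DMSO for 16 hr at 37°C. Luciferase activity was then read after 30 min with ONE-Glo at room temperature; rising signal flags genetic stress.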
ELG1 DNA repair – ELG1-dependent DNA repair inhibition | actives 2.3% (n = 330,000) | AID 504467 | HEK293T ELG1-luciferase reporter, luminescence, 16 h; DNA damage induced by 5-fluorouridine | Potency, µM (top dose mostly 46.1 µM), for inactives: at the highest dose activity change, negative = inhibition, usual class: inhibitors; further: on the % scale 0 is the no-effect control and ±100 the full control effect; nearly all actives have a fitted effect of over 55% in size
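Quantitative HTS, concentration-response format. 2,000 cells/well co-treated with 5-fluorouridine and compound, 16 hr in 5% CO2 at 37 °C; ONE-Glo luminescence read after 30 min.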
SMN2 splice enh – enhancers of SMN2 splice variant expression; actives 2.8% (n = 210,000); HEK293 SMN2-luciferase splicing reporter, luminescence, 30-36 h; Potency, µM (highest dose often 46.1 µM), inactives show at the highest dose activity change, positive = activation, most hits filed as activators; further: % of control where 0% means no effect; nearly all actives have a fitted effect of over 55% in size
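HEK293 cells carry an SMN2 minigene-luciferase reporter in which exon 7 inclusion puts luciferase in frame. Cells were seeded at 2000 cells/well, attached for 10-12 hours, then exposed to compounds for 30-36 hours at 37C before ONE-Glo luminescence.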
* = called active by the depositor. The call rests on the fitted dose curve; in most records, active means well fitted curve in the direction sought with a large enough effect; inconclusive means small, poorly fitted or top-dose-only effect, or another doubt; inactive means no such curve, though single readings can be large; an effect the other way counts as inactive or inconclusive. Potency means the concentration at half of the fitted maximal effect.

Cc1nn(-c2ccccc2)c(C)c1NC(=O)COc1ccc2ccccc2c1 was read as FLuc modulator -20%, NPC1 promoter act -1%, Rab9 promoter act 4%, ELG1 genotoxic -22% and ELG1 DNA repair inconclusive.
For Cc1ccc(/C=C2\Oc3cc(OC(=O)N4CCOCC4)ccc3C2=O)cc1 the results were FLuc modulator 2.1µM*, NPC1 promoter act 8%, Rab9 promoter act 14%, ELG1 genotoxic -2%, ELG1 DNA repair 18% and SMN2 splice enh -17%.
For CC(=O)Nc1ccc2c(c1)OCCOCCOc1cc(NC(C)=O)ccc1OCCOCCOCCO2 the results were FLuc modulator 0%, NPC1 promoter act 7%, Rab9 promoter act 1%, ELG1 genotoxic 0%, ELG1 DNA repair -1% and SMN2 splice enh 4%.
CN(C)c1ccc(/C=C/c2ccc3ccccc3[n+]2C)cc1 was read as FLuc modulator inconclusive, NPC1 promoter act -35%, Rab9 promoter act -47%, ELG1 genotoxic 10%, ELG1 DNA repair inconclusive and SMN2 splice enh -74%.
Screening C/C(=N\NC(=O)c1ccoc1C)c1ccc(Br)s1 returned FLuc modulator -4%, NPC1 promoter act -3%, Rab9 promoter act 4%, ELG1 genotoxic inconclusive and ELG1 DNA repair inconclusive.
`COc1ccc(C2CC(=O)C3=C(C2)NC(C)=C(C(=O)Nc2ccccc2C)C3c2coc3ccc(C)cc3c2=O)cc1OC` (stereo not drawn) gave FLuc modulator inconclusive, NPC1 promoter act 0%, Rab9 promoter act 2%, ELG1 genotoxic -7%, ELG1 DNA repair 5.8µM* and SMN2 splice enh 17%.
CCOc1ccc(-c2nc(-c3ccccc3C)no2)cc1 was read as FLuc modulator 1.1µM*, NPC1 promoter act 0.63µM*, Rab9 promoter act 0.45µM*, ELG1 genotoxic 0.73µM*, ELG1 DNA repair inconclusive and SMN2 splice enh 1.6µM*.
`O=C(N/N=C/c1cccc(Br)c1)c1ccc(Cn2cc(Br)cn2)o1` gave FLuc modulator 13µM*, NPC1 promoter act 2%, Rab9 promoter act -3%, ELG1 genotoxic 2%, ELG1 DNA repair inconclusive and SMN2 splice enh -16%.
`O=C1NC(=O)/C(=C/c2cc3c(cc2Br)OCO3)S1` gave FLuc modulator inconclusive, NPC1 promoter act -3%, Rab9 promoter act 3%, ELG1 genotoxic 1% and ELG1 DNA repair -4%.
O=C(Nc1nnc(-c2ccccc2SCc2ccccc2)s1)Nc1ccccc1F was read as FLuc modulator -1%, NPC1 promoter act -4%, Rab9 promoter act -1%, ELG1 genotoxic 3%, ELG1 DNA repair 21% and SMN2 splice enh 7%.
COc1ccccc1Nc1ncc2c(n1)CCN(Cc1cc(F)cc(F)c1)C2 was read as FLuc modulator 1%.
Screening O=C(CCC(=O)c1ccc(Oc2ccccc2)cc1)Nc1ccc(C(=O)O)cc1 returned FLuc modulator 19µM*, NPC1 promoter act -1%, Rab9 promoter act 0%, ELG1 genotoxic 0% and ELG1 DNA repair -1%.
For COc1ccc(NC(=O)c2ocnc2C)cc1OC the results were FLuc modulator -15%, NPC1 promoter act 1%, Rab9 promoter act 5%, ELG1 genotoxic 0%, ELG1 DNA repair inconclusive and SMN2 splice enh 14%.
Screening O=C(CSc1ccc(Cl)cc1)Nc1ccccc1N1CCN(C(=O)c2ccc(Cl)cc2)CC1 returned FLuc modulator -1%, NPC1 promoter act 1%, Rab9 promoter act -3%, ELG1 genotoxic -6%, ELG1 DNA repair 23µM* and SMN2 splice enh -38%.
`Cc1cc(C(=O)COc2cccc([N+](=O)[O-])c2)c(C)n1C1CC1` gave FLuc modulator 2.4µM*, NPC1 promoter act 2.2µM*, Rab9 promoter act 3.2µM*, ELG1 genotoxic inconclusive and ELG1 DNA repair inconclusive.
`C/C(CC(=O)Nc1cc(C)ccn1)=N\NC(=O)c1cccc(C)c1O` gave FLuc modulator inconclusive, NPC1 promoter act -10%, Rab9 promoter act 14%, ELG1 genotoxic 5.8µM* and ELG1 DNA repair inconclusive.
For CC1=C(C(=O)Nc2cccnc2)C(c2cccc(O)c2)n2nc(SCc3ccccc3)nc2N1 (stereo not drawn) the results were FLuc modulator 1%.

Screens from PubChem BioAssay.
